Marburg entry inh: inhibitors of Marburg virus binding or cell entry; AID 540276; Potency, µM (top dose mostly 37.8 µM), without a hit: at the highest dose activity change, negative = inhibition, hits mostly inhibitors; hit rate 1.8% among 300,000; Marburg virus pseudotyped entry inhibition, cell reporter; calls by dose curve; tested in HEK293 cells; note: potency is the fitted concentration of half-maximal effect; % is set by controls: 0 for no effect and ±100 for the full control effect
Cycloheximide cs: affects cycloheximide protein synthesis inhibition readout, counter-screen. max response, %. hit rate 12% among 300,000. cell reporter, cycloheximide protein synthesis inhibition counterscreen; in the data active = max response mostly above about 13%, no sharp cut-off; inactive = mostly below about 14%; note: read at 38.3 µM for the half of the compounds with a filed dose; 0% is about no effect
Vaccinia Venus: vaccinia inhibition (Venus reporter); Vaccinia virus Venus reporter expression, fluorescence; Potency, µM (titrated, usually from 36.5 µM), for the others: at the highest dose activity change, negative = inhibition, usual class: inhibitors; hit rate 0.46% among 330,000; calls by dose curve; tested in A549 cells; note: potency is the fitted concentration of half-maximal effect; % is set by controls: 0 for no effect and ±100 for the full control effect; nearly all actives have a fitted effect of over 30% in size
VACV mCherry inh: inhibitors of vaccinia virus infection (mCherry reporter signal); Vaccinia virus mCherry reporter infection, fluorescence; Potency, µM (top dose mostly 36.5 µM), for inactives: at the top dose activity change, negative = inhibition, hits mostly inhibitors; hit rate 0.63% among 310,000; AID 720579; calls by dose curve; tested in A549 cells; note: potency is the fitted concentration of half-maximal effect; % is set by controls: 0 for no effect and ±100 for the full control effect; nearly all actives have a fitted effect of over 35% in size
LASV entry inh: Lassa virus entry inhibition; Lassa virus pseudotype entry inhibition, cell reporter; AID 540256; Potency, µM (top dose mostly 37.9 µM), for inactives: top-dose activity change, negative = inhibition, most hits filed as inhibitors; hit rate 1.2% among 300,000; calls by dose curve; tested in HEK293 cells; note: potency is the fitted concentration of half-maximal effect; % is set by controls: 0 for no effect and ±100 for the full control effect; nearly all actives have a fitted effect of over 50% in size
Shiga inhibitor: blocks Shiga toxin action in Vero cells; hit rate 9.2% among 290,000; Vero cells, Shiga toxin protein synthesis inhibition reporter; inhibition, % at 38.7 µM; in the data active = inhibition mostly above about 28%, no sharp cut-off; inactive = mostly below about 43%; note: 0% is about no effect
* = called active by the depositor; i = inactive; u = inconclusive; x = not tested or not shown; + = active, no number; [ ] = dose if it differs, or a comment. Only a selection was taken, and hits are over-represented in it overall.

SMILES | Marburg entry inh | Cycloheximide cs | Vaccinia Venus | VACV mCherry inh | LASV entry inh | Shiga inhibitor
COc1cc(NC(=O)c2cc3sccc3n2C)cc(OC)c1 | u | 30* | x | x | u | 81*
COc1ccccc1C(C#N)N1N=C(C)CC1c1ccccc1 (stereo unspecified) | x | 4 | x | x | x | 13
O=C1C=C(O)c2ccccc2C1=O | x | x | 2% | -9% | x | x
CCCCOC(=O)c1ccc(NC(C)=O)cc1 | u | 13 | 7% | x | 5% | 52*
Cc1nn(-c2ccccc2)c(C)c1C(=O)OCC(=O)c1c(N)n(CC(C)C)c(=O)n(C)c1=O | u | -2 | x | x | 6.5µM* | -9
CCOc1ccc(CNC(=O)c2ccc3c(Cl)c4c(nc3c2)CCCC4)cc1 | 4%[46.1 µM] | x | -15% | -21% | -23%[46.1 µM] | x
Cc1ccc(CNC(=O)c2ccc3oc(=O)n(Cc4ccccc4)c3c2)cc1 | x | x | 0% | -4% | u | x
Cc1ccc(S(=O)(=O)N[C@@H]2COC(=O)[C@@H](C)COC(=O)CC=C[C@H]2C)cc1 | 7%[14.2 µM] | x | x | x | x | x
CN1C(=O)/C(=C/c2cccn2-c2ccc3ccccc3c2)C(=O)NC1=S | u | 14 | 25% | x | u | -7
CCOc1ccc(-c2nc(CCl)cs2)cc1 | x | 34* | 0%[7.34 µM] | i[7.34 µM] | x | 153*
Cc1cc(C(=O)COc2cccnc2[N+](=O)[O-])c(C)n1-c1ccccc1 | u | 59* | -5% | -21% | 4.6µM* | 56*
COc1ccc2cc(C(C)C(=O)N3CCC(C(N)=O)CC3)ccc2c1 (stereo unspecified) | -3%[46.1 µM] | -1 | -4% | -9% | -6%[46.1 µM] | 14
CCOc1ccccc1CNC(=O)C1CCN(S(=O)(=O)c2c(C)noc2/C=C/c2ccc(C)cc2)CC1 | x | x | -8%[7.34 µM] | -5%[7.34 µM] | u | x
O=C(c1cccc(C(F)(F)F)c1)C1CCCN(C(=O)c2cc(C3CC3)[nH]n2)C1 (stereo unspecified) | x | 16 | x | x | x | 21

Bioassay records from PubChem BioAssay.
